Some compounds were tested as several samples or in several runs, with calls that do not always agree. Activity calls are given as the source filed them. How the source made its calls: active means hit-call score of the fitted dose curve at least 0.9, where 1 is the maximum; inactive means score below 0.9.
tested on: not listed separately; assay: ATG_Sox_CIS: Attagene CIS-FACTORIAL HepG2 Assay for human SRY-box transcription factor (SOX) (AID 2282960); conditions: HepG2 Attagene cis-factorial SOX reporter, mRNA; actives raise or lower the signal
In short: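 HepG2, cis reporter units, 24 h exposure. Reporter mRNA: RT-PCR → FAM labelling → HpaI → CE fluorescence. Bidirectional fit vs DMSO.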

Row | SMILES | outcome
1 | Cc1ccc(N=C=O)cc1N=C=O | inactive
2 | CCCSC(=O)N(CCC)CCC | inactive
3 | O=C(O)C1C2CCC(O2)C1C(=O)O (centres undefined) | inactive
4 | Oc1ccccc1Cl | inactive
5 | CC(C)(C)C(O)(CCc1ccc(Cl)cc1)Cn1cncn1 (centres undefined) | inactive
6 | COC(=O)Nc1nc2ccccc2[nH]1 | inactive
7 | ClC1=C(Cl)C2(Cl)C3C(Cl)C=CC3C1(Cl)C2(Cl)Cl (centres undefined) | inactive
8 | ClC1=C(Cl)[C@]2(Cl)[C@H]3[C@H]([C@@H]4C=C[C@H]3C4)[C@@]1(Cl)C2(Cl)Cl | inactive
9 | Nc1ccc(Oc2ccc(N)cc2)cc1 | inactive
10 | OCCCBr | inactive
11 | CCN(CC)N=O | inactive
12 | c1ccc(C2CO2)cc1 (centres undefined) | inactive
13 | CC(C)N(Cc1ccccc1)C(=O)C(C)(C)C | inactive
14 | c1ccc(N=Nc2ccccc2)cc1 | inactive

target: Transcription factor Sp1 (Homo sapiens) (UniProt P08047); assay: ATG_Sp1_CIS: Attagene CIS-FACTORIAL HepG2 Assay for human Specificity Protein 1 (Sp1) (AID 2282961); conditions: HepG2 Sp1 cis-reporter transcription, actives raise or lower the signal
In short: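 Liver-derived HepG2 cells, cis-element reporter library, 24 h treatment; RNA isolated, cDNA amplified with reporter-specific primers, FAM-labeled fragments sized on capillary analyzer. DMSO baseline, bidirectional curve fit.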

Chain of Transcription factor Sp1 (Homo sapiens) (P08047 whole entry, looked up, the tested form may be a part): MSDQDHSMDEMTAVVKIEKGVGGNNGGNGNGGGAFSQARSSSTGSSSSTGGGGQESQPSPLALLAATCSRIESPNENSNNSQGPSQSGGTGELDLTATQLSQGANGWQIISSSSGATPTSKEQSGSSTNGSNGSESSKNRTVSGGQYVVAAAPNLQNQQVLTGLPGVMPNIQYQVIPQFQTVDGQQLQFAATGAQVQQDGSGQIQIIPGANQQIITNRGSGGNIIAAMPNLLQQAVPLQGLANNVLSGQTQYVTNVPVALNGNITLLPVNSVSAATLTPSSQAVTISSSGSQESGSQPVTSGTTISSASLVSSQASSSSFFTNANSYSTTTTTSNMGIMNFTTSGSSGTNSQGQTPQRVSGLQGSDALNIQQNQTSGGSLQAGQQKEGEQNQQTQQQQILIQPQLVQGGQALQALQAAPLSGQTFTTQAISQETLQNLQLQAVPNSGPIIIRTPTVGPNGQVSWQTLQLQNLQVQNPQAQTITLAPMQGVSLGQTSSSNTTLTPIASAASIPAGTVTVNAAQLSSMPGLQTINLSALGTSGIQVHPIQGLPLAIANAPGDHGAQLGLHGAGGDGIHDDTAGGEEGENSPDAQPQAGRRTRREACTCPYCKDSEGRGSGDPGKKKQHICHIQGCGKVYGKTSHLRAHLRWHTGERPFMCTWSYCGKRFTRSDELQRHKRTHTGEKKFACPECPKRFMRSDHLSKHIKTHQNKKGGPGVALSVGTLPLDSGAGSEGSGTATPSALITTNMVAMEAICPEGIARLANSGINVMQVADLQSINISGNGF

Row | SMILES | AC50 | outcome
15 | O=[N+]([O-])C(Br)(CO)CO | 145 µM (active) | 
16 | CCCCCOC(=O)c1ccccc1C(=O)OCCCCC |  | inactive
17 | Cc1ccc(N=C=O)cc1N=C=O |  | inactive
18 | CCCSC(=O)N(CCC)CCC |  | inactive
19 | O=C(O)C1C2CCC(O2)C1C(=O)O (centres undefined) | 100 µM (active) | 
20 | Oc1ccccc1Cl |  | inactive
21 | CC(C)(C)C(O)(CCc1ccc(Cl)cc1)Cn1cncn1 (centres undefined) |  | inactive
22 | COC(=O)Nc1nc2ccccc2[nH]1 |  | inactive
23 | ClC1=C(Cl)C2(Cl)C3C(Cl)C=CC3C1(Cl)C2(Cl)Cl (centres undefined) | 168 µM (active) | 
24 | N#CC(Br)Br |  | inactive
25 | ClCCOCCCl |  | inactive
26 | ClC1=C(Cl)[C@]2(Cl)[C@H]3[C@H]([C@@H]4C=C[C@H]3C4)[C@@]1(Cl)C2(Cl)Cl |  | inactive
27 | C1=Cc2cccc3cccc1c23 |  | inactive
28 | CS(=O)(=O)NC(=O)c1cc(Oc2ccc(C(F)(F)F)cc2Cl)ccc1[N+](=O)[O-] |  | inactive
29 | CCNS(=O)(=O)C(F)(F)C(F)(F)C(F)(F)C(F)(F)C(F)(F)C(F)(F)C(F)(F)C(F)(F)F |  | inactive
30 | CCN(CC)CCO |  | inactive
31 | CCOc1cccc(C2(N3CCN(c4ccccc4)CC3)CCC(C)CC2)c1 (centres undefined) |  | inactive
32 | Nc1ccc(Oc2ccc(N)cc2)cc1 |  | inactive
33 | CCCCOC(=O)c1ccccc1C(=O)OCc1ccccc1 |  | inactive
34 | OCCCBr |  | inactive
35 | CCN(CC)N=O |  | inactive
36 | c1ccc(C2CO2)cc1 (centres undefined) |  | inactive
37 | [O-][Cl+]O |  | inactive
38 | Oc1ccc2ccc3cccc4ccc1c2c34 |  | inactive
39 | Cc1cccc(N)c1N |  | inactive
40 | CC(C)N(Cc1ccccc1)C(=O)C(C)(C)C |  | inactive
41 | Cc1cc(N=Nc2ccccc2C)ccc1N |  | inactive
42 | c1ccc(N=Nc2ccccc2)cc1 |  | inactive

tested on: not listed separately; assay: ATG_SREBP_CIS: Attagene CIS-FACTORIAL HepG2 Assay for human Sterol Regulatory Element Binding (SREBP) (AID 2282962); conditions: HepG2 Attagene cis-factorial SREBP reporter, mRNA; actives raise or lower the signal
In short: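 mRNA induction of transfected cis-promoter reporters in HepG2 cells, 24 h post-dose. Detection: RT-PCR with 6-FAM-labelled products, HpaI digest, capillary electrophoresis. DMSO served as negative control and baseline.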

Row | SMILES | outcome | AC50
43 | O=[N+]([O-])C(Br)(CO)CO | inactive | 
44 | CCCCCOC(=O)c1ccccc1C(=O)OCCCCC | inactive | 
45 | Cc1ccc(N=C=O)cc1N=C=O | inactive | 
46 | CCCSC(=O)N(CCC)CCC | inactive | 
47 | O=C(O)C1C2CCC(O2)C1C(=O)O (centres undefined) | inactive | 
48 | Oc1ccccc1Cl | inactive | 
49 | CC(C)(C)C(O)(CCc1ccc(Cl)cc1)Cn1cncn1 (centres undefined) |  | 1.79 µM (active)
50 | COC(=O)Nc1nc2ccccc2[nH]1 | inactive | 
51 | ClC1=C(Cl)C2(Cl)C3C(Cl)C=CC3C1(Cl)C2(Cl)Cl (centres undefined) | inactive | 
52 | N#CC(Br)Br | inactive | 
53 | ClCCOCCCl | inactive | 
54 | ClC1=C(Cl)[C@]2(Cl)[C@H]3[C@H]([C@@H]4C=C[C@H]3C4)[C@@]1(Cl)C2(Cl)Cl | inactive | 
55 | C1=Cc2cccc3cccc1c23 | inactive | 
56 | CS(=O)(=O)NC(=O)c1cc(Oc2ccc(C(F)(F)F)cc2Cl)ccc1[N+](=O)[O-] | inactive | 
57 | CCNS(=O)(=O)C(F)(F)C(F)(F)C(F)(F)C(F)(F)C(F)(F)C(F)(F)C(F)(F)C(F)(F)F | inactive | 148 µM (active)
58 | CCN(CC)CCO | inactive | 
59 | CCOc1cccc(C2(N3CCN(c4ccccc4)CC3)CCC(C)CC2)c1 (centres undefined) | inactive | 
60 | Nc1ccc(Oc2ccc(N)cc2)cc1 | inactive | 
61 | CCCCOC(=O)c1ccccc1C(=O)OCc1ccccc1 | inactive | 
62 | OCCCBr | inactive | 
63 | CCN(CC)N=O | inactive | 
64 | c1ccc(C2CO2)cc1 (centres undefined) | inactive | 
65 | [O-][Cl+]O | inactive | 
66 | Oc1ccc2ccc3cccc4ccc1c2c34 | inactive | 
67 | Cc1cccc(N)c1N | inactive | 
68 | CC(C)N(Cc1ccccc1)C(=O)C(C)(C)C | inactive | 
69 | Cc1cc(N=Nc2ccccc2C)ccc1N | inactive | 
70 | c1ccc(N=Nc2ccccc2)cc1 | inactive | 

target: Signal transducer and activator of transcription 3 (Homo sapiens) (UniProt P40763); assay: ATG_STAT3_CIS: Attagene CIS-FACTORIAL HepG2 Assay for human Signal Transducer and Activator of Transcription 3 (STAT3) (AID 2282963); conditions: HepG2, Attagene cis-factorial STAT3 reporter transcription; actives raise or lower the signal
In short: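 After a 24 h compound incubation, total RNA from MRTU-transfected HepG2 cells was converted to cDNA and reporter sequences PCR-amplified, labelled and profiled by capillary electrophoresis. Gain and loss of signal were referenced to DMSO.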

Chain of Signal transducer and activator of transcription 3 (Homo sapiens) (P40763 whole entry, looked up): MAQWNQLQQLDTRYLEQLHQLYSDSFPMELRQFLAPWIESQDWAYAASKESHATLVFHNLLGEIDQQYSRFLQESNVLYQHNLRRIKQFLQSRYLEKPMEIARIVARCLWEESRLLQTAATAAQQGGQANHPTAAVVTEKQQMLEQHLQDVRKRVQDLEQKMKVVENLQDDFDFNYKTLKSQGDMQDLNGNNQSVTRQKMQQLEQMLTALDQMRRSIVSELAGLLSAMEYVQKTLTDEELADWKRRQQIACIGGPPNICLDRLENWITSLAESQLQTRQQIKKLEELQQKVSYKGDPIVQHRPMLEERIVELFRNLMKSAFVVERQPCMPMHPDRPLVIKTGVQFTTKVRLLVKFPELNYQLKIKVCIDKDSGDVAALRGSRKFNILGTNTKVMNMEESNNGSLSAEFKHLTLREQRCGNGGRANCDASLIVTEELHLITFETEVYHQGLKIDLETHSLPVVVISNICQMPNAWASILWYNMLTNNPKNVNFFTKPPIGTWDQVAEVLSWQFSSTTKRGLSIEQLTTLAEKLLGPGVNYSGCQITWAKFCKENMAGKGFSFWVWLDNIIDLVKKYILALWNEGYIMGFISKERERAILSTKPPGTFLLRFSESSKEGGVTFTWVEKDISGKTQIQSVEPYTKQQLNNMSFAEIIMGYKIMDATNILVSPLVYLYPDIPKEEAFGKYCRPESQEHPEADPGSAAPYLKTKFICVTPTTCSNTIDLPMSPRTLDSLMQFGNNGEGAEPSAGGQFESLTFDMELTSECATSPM

Row | SMILES | outcome
71 | O=[N+]([O-])C(Br)(CO)CO | inactive
72 | CCCCCOC(=O)c1ccccc1C(=O)OCCCCC | inactive
73 | Cc1ccc(N=C=O)cc1N=C=O | inactive
74 | CCCSC(=O)N(CCC)CCC | inactive
75 | O=C(O)C1C2CCC(O2)C1C(=O)O (centres undefined) | inactive
76 | Oc1ccccc1Cl | inactive
77 | CC(C)(C)C(O)(CCc1ccc(Cl)cc1)Cn1cncn1 (centres undefined) | inactive
78 | COC(=O)Nc1nc2ccccc2[nH]1 | inactive
79 | ClC1=C(Cl)C2(Cl)C3C(Cl)C=CC3C1(Cl)C2(Cl)Cl (centres undefined) | inactive
80 | N#CC(Br)Br | inactive
81 | ClCCOCCCl | inactive
82 | ClC1=C(Cl)[C@]2(Cl)[C@H]3[C@H]([C@@H]4C=C[C@H]3C4)[C@@]1(Cl)C2(Cl)Cl | inactive
83 | C1=Cc2cccc3cccc1c23 | inactive
84 | CS(=O)(=O)NC(=O)c1cc(Oc2ccc(C(F)(F)F)cc2Cl)ccc1[N+](=O)[O-] | inactive
85 | CCNS(=O)(=O)C(F)(F)C(F)(F)C(F)(F)C(F)(F)C(F)(F)C(F)(F)C(F)(F)C(F)(F)F | inactive
86 | CCN(CC)CCO | inactive
87 | CCOc1cccc(C2(N3CCN(c4ccccc4)CC3)CCC(C)CC2)c1 (centres undefined) | inactive
88 | Nc1ccc(Oc2ccc(N)cc2)cc1 | inactive
89 | CCCCOC(=O)c1ccccc1C(=O)OCc1ccccc1 | inactive
90 | OCCCBr | inactive
91 | CCN(CC)N=O | inactive
92 | c1ccc(C2CO2)cc1 (centres undefined) | inactive
93 | [O-][Cl+]O | inactive
94 | Oc1ccc2ccc3cccc4ccc1c2c34 | inactive
95 | Cc1cccc(N)c1N | inactive
96 | CC(C)N(Cc1ccccc1)C(=O)C(C)(C)C | inactive
97 | Cc1cc(N=Nc2ccccc2C)ccc1N | inactive
98 | c1ccc(N=Nc2ccccc2)cc1 | inactive
